This passage reports fold change results from PubChem BioAssay AID1042 (National Center for Advancing Translational Sciences (NCATS), 2008).

Structures are written as SMILES. Results filed as inconclusive are left out. Unmarked numbers belong to inactive results. The source made the active and inactive calls.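 The calls were made as follows: active = raised CDH13 expression over DMSO controls, judged by fold change in triplicate runs, no set cutoff; inconclusive = doubtful CDH13 rise, criteria not stated; inactive = no rise, falls in expression ignored.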

The experiment can be described thus: CDH13 Derepression/Induction Secondary Assay for qHTS Assay for Epigenetic Modulators. Particulars: H358 cells, CDH13 mRNA qPCR, 72 h; active compounds read high. An excerpt:
NIH Molecular Libraries Screening Centers Network [MLSCN] NIH Chemical Genomics Center [NCGC] MLSCN Grant: 1 X01 MH079860-01 Assay Provider: Elisabeth D. Martinez, University of Texas SW Medical Center NCGC Assay Overview: This secondary assay characterizes selected actives identified in the qHTS of the Locus Derepression (LDR) assay (PubChem AID 597). The LDR assay detects the derepression of a GFP reporter that is stably integrated in a region of the genome of murine c127i mammary cells that is presumably silenced. Compounds that cause derepression of the locus to express GFP are identified by enumerating GFP positive cells using a laser-scanning microplate cytometer. Selected LDR actives were assayed for the induction of CDH13 gene expression, a gene silenced by methylation of its promoter. Treatment of cells with DNA methyltransferase inhibitors, like 5-azadeoxycytidine, or with HDAC inhibitors, like trichostatin A, induce CDH13 gene expression. Compounds active in this assay may modulate components involved in DNA methylation, histone acetylation or gene transcription.
NCGC Assay Protocol Summary Exponentially growing H358 non-small cell lung cancer cells were treated daily with fresh media containing the indicated concentrations of compounds for 72 hr. Cellular RNA was extracted, quantified, DNAse treated and reverse transcribed. The resulting cDNA was amplified in TaqMan real time quantitative PCR assays (Applied Biosystems) containing validated primers specific for CDH13 (Hs00169908.m1). Reactions were performed on an ABI Prism 7900HT, with an initial 2 min preincubation at 50 C, followed by 10 min at 95 C and then 40 cycles of 95 C for 15 seconds and 60 C for 1 min. GAPDH and 18S ribosomal RNA were used as references. Gene expression was measured by fold-induction over control DMSO-treated samples (36-37 average cycle time). Increases corresponded to at least 2-3 cycle time differences over DMSO controls, which were in the measurable range. Decreases in expression were considered insignificant as measurement of the DMSO samples were at the low limit of detection. Reactions were run in triplicate and error bars represent standard deviations. For further details, see R.L. Johnson, W. Huang, A. Jadhav, C.P. Austin, J. Inglese, E.D. Martinez, A Quantitative High-Throughput Screen Identifies Potential Epigenetic Modulators of Gene Expression, Analytical Biochemistry (2007), doi: 10.1016/j.ab.2007.12.028
With `CN1CCN(Cc2cc(Cl)c3cccnc3c2O)CC1`, the fold change is 10 (active).
The result for `Nc1ncn([C@H]2C[C@H](O)[C@@H](CO)O2)c(=O)n1` reads 9 (active); that for `CC(C)C(=O)NC(c1ccco1)c1ccc2cccnc2c1O` (stereo not given), 12 (active).
The result for `O=C(CSc1cccc2cccnc12)N1CCCC1` reads 1; that for `O=Nc1ccc(O)c2ncccc12`, 85 (active); that for `CCN1CSC(=S)N(CC)C1`, 1.
The result for `CN(C)C(=O)CSc1cccc2cccnc12` reads 1.
Consider `CC(C)C(=O)NC(c1ccco1)c1cc([N+](=O)[O-])c2cccnc2c1O` (stereo not given), for which the fold change is 9 (active).
The result for `CC(/C=C/C(=O)NO)=C\[C@@H](C)C(=O)c1ccc(N(C)C)cc1` reads 256 (active).
The figure for `O=C(CSc1cccc2cccnc12)NCc1ccccc1` is 2.
